# Laboratory results reported in PubChem BioAssay (NCI).
# This is part of a sample that, as a whole, favours compounds with a hit. Of some 83,000 tested, about 20% had one in any assay.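 Activity criterion: percent growth below 10, measured after cells in 96-well plates were exposed to a single compound concentration for 48 hours.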 A number with no mark means an inactive call. Calls of active or inactive are those of the source.
# Test system: ACHN renal
# Assay: NCI-60 one-dose screen, 48 h (100 = growth as untreated, 0 = no growth, -100 = all killed)
# Details: 10 µM unless noted
row,Compound,growth
1,C=C(C)[C@@H]1CC[C@]2(C(N)=O)CC[C@]3(C)[C@H](CC[C@@H]4[C@@]5(C)CC[C@H](O)C(C)(C)[C@@H]5CC[C@]43C)[C@@H]12,-80.3% [100 µM] (active)
2,CCN1CCN(CC(=O)Nc2nc3ccc(NCc4ccc(Cl)cc4)cc3s2)CC1,83.3%
3,COc1cc(C)cc2oc3oc(=O)c(C(=O)c4cc5cc(Br)ccc5o4)cc3c(=O)c12,95.8%
4,O=S(=O)(NCCCNc1nccc(-c2c(-c3cccc(F)c3)nc3occn23)n1)c1cccc2ccccc12,29.5%
5,CC1(C)[C@@H](NOCCCN)CC[C@]2(C)[C@H]3C(=O)C=C4[C@@H]5C[C@](C)(C(=O)O)CC[C@]5(C)CC[C@@]4(C)[C@]3(C)CC[C@@H]12,-100% [100 µM] (active)
6,O=c1[nH]c(CN2CCN(c3cccc(Cl)c3)CC2)nc2cc(Cl)ccc12,97.5%
7,COc1cc2c(O)n(CCCN3CCOCC3)c3c4cnc5cccc(c(=O)c3c2cc1OC)c54,12.2%
8,CCOC(=O)c1sc2nc(-c3cc(OC)c(OC)c(OC)c3)nc(N3CCOCC3)c2c1C,33.6%
9,Cc1cc(C)c(S(=O)(=O)/N=c2/n(-c3ccccc3)nc3n2CCN3C2=NCCN2)c(C)c1,90%
10,Cc1ccc(S(=O)(=O)N/N=C2\CC3CCC2(C)C3(C)C)cc1 (configuration not stated),102%
11,N#C/C(C(=O)c1ccccc1)=C1/C(=O)Nc2ccccc21,98%
12,CCc1ccc(C2=C/C(=C/c3ccccc3)C(=O)N2CCc2ccc(S(N)(=O)=O)cc2)cc1,99%
13,CC(C)C1=NOC(=O)C1=Cc1cn(-c2ccco2)nc1-c1ccccc1,92.3%
14,COc1cc(Cl)cc(-c2nn(C(=O)NS(=O)(=O)c3ccccc3)cc2-c2ccncc2)c1,80%
15,C=C(C)[C@@H]1CC[C@]2(COCCC#N)CC[C@]3(C)[C@H](CC[C@@H]4[C@@](C)(CCCNCCC#N)[C@H](C(=C)C)CC[C@]43C)[C@@H]12,11.4% [100 µM]
16,COc1ccc(N(c2nc(-c3ccc([N+](=O)[O-])cc3)cs2)C(C)C)cc1,89%
17,NS(=O)(=O)c1ccc(CCN2C(=O)/C(=C\c3ccccc3)C=C2c2ccc(Cl)cc2)cc1,97%
18,O=C1C(Cl)=C(Nc2ccc3cn[nH]c3c2)C(=O)c2ccccc21,41.1%
19,CC(C)c1ccc(C(=O)Nc2sc3c(c2C#N)CCC(=O)C3)cc1,-90.5% (active)

row,Compound,growth
1,Cc1ccc2c(c1)/C(=N\N=C/c1cn(C(C)C)c3ccccc13)C(=O)N2,55.4%
2,O=C(C[n+]1ccn(CC(OCc2ccc(Cl)cc2Cl)c2ccc(Cl)cc2Cl)c1)c1ccc(F)cc1 (configuration not stated),26.5%
3,CCOc1cccc2c(NC(C)CCCN(CC)CC)c(C)cnc12 (configuration not stated),109%
4,O=C(Nc1cccc2ccccc12)c1cc2ccccc2cc1O,1.41% (active)
5,Cc1cc(C)nc(SCC(=O)Nc2cccc(N=Cc3ccccc3O)c2)n1,99.2%
6,CSc1nc2c(c(=O)n1C)C1(C(=O)N(Cc3ccccc3)c3ccccc31)c1c(nc(SC)n(C)c1=O)N2,77.5%
7,O=C1COCCN1c1ccc(NCc2cn(Cc3ccc(F)cc3)c3ccccc23)cc1,61.6%
8,CCN(CCO)CCC(=O)c1ccc([N+](=O)[O-])cc1,110%
9,O=C(Nc1cccc(C2=NCCN2)c1)c1cccc(C(=O)Nc2cccc(C3=NCCN3)c2)c1,101%
10,CC(C)[C@H]1CCC2=C3CC[C@]45OC(=O)[C@@]6(CCC(C)(C)C[C@H]64)CC[C@@]5(C)[C@]3(C)CC[C@@]21C,72.4% [100 µM]
11,COc1ccc(/C=C2\N=C(Nc3ccccc3)N(NC(=O)c3ccccn3)C2=O)cc1,99.4%
12,Nc1nnc(CSc2nnc3n(Cc4ccccc4)c(=O)c4c5c(sc4n23)CCCC5)s1,94.9%
13,O=C(NCCCNC(=O)OCc1ccc2c(Br)cc(Br)c(O)c2n1)OCc1ccc2c(Br)cc(Br)c(O)c2n1,-100% (active)
14,CCn1cc(-c2[nH]c(=S)ncc2-c2ccc(Cl)cc2)c(-c2ccc(Br)cc2)n1,91.1%
15,Cc1cccc(C[C@H](NC(=O)Nc2ccc(Cl)cc2F)C(=O)N[C@@H]2C(=O)N3C[C@H](O)C[C@H]3C(=O)N3CCCC[C@H]3C(=O)N[C@@H](C)C(=O)N3C[C@H](C)C[C@H]3C(=O)O[C@H]2C)c1,8.94% (active)
16,O=C(NCCCNC(=O)OCc1ccc2cccc(O)c2n1)OCc1ccc2cccc(O)c2n1,19.8%
17,CCN(CC)CCCC(C)Nc1ccnc2cc(Cl)c(SCc3ccccc3)cc12 (configuration not stated),-89.2% (active)
18,Cc1ccc(C2=C/C(=C/c3ccc(Br)cc3)C(=O)N2CCc2ccc(S(N)(=O)=O)cc2)cc1,97.7%
